# PubChem BioAssay
# Records with an inconclusive call do not appear. Active and inactive are the calls of the source.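 The calls were made as follows, unless noted: active = growth inhibition above 25% in both replicates, a cutoff set 3 SD above the mean; inconclusive = above 25% in only one replicate; inactive = the rest.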
# What was measured:
# [1] = Her2 expression decrease, cell viability multiplex – SKBR3 breast tumor cells, AlphaScreen, ATP viability, primary screen (AID 461;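 active = Her2 level under about 52% in both replicate screens, with viability over 70% of control, limit read from the data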;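 as to Her2 level: lower value means less Her2 protein in the cells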;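 as to viability: percent of carrier control wells set as 100% viability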); conditions: SKBR3 Her2 protein level, 18-24 h, measured here: SKBR3 viability, ATP luminescence, at 10 µM
# [2] = target: Receptor tyrosine-protein kinase erbB-2 (Homo sapiens) (UniProt P04626); experiment: as above; conditions: 18-24 h, at 10 µM, stronger effect = lower value
# [3] = reduced viability of SK-BR-3 breast cancer cells – cell-based, 24 h, human, pilot screen (AID 572;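 active = viability at or below 10% of carrier control in both of two separate runs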;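 also: compound exposure lasted between 18 and 24 h rather than exactly 24 h; 100% = carrier-treated control wells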); conditions: SK-BR-3 viability, CellTiter-Glo luminescence, at 10 µM, stronger effect = lower value
# [4] = HUVEC growth inhibition – cell-based, human, primary screen (AID 575;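 active = viability at or below 30% in both replicate assays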;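 also: 100% = median of untreated cell wells with 0.1% DMSO on each plate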); conditions: HUVEC proliferation, CellTiter-Glo luminescence, 72 h; at 10 µM; stronger effect = lower value
# [5] = H69AR cell proliferation blockers – human, duplicate replicates, primary screen (AID 580;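 active = viability at or under a set limit in both replicates, limit being median viability minus 3 SD, cut at about 48% in these data, passing the limit was not always enough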;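 also: 100% = mean luminescence of untreated wells and 0% = no signal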); conditions: H69AR lung tumor cells viability, ATP luminescence, 72 h; at 10 µM; stronger effect = lower value
# [6] = MRP1 drug-resistance reversers in H69AR cells – cell-based, doxorubicin co-treatment, pilot screen (AID 601;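 active = viability loss from added drug above about 55%, and viability with drug at most 40%, in both replicates, limit read from the data, passing the limit was not always enough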); conditions: CellTiter-Glo, 72 h, at 10 µM; for differential viability (reversal): stronger effect = higher value
# [7] = yeast transport mutant growth inhibition pilot in 384-well plates, post-Golgi transport modulator project (AID 636; in the data active = inhibition above about 31%); conditions: absorbance 615 nm, about 18 h, stronger effect = higher value
# [8] = growth suppression of yeast trafficking mutant, preliminary HTS, modulators of trafficking downstream of Golgi apparatus project, 1536-format plate, OD 615 nm (AID 637; in the data active = inhibition above about 30%); conditions: yeast transport mutant growth, absorbance 615 nm, 18 h; stronger effect = higher value
# [9] = S. cerevisiae growth inhibition in permissive medium (OD615), pilot counter-assay for S. cerevisiae lifespan shortening project, permissive growth control (AID 705); conditions: OD615, 24 h, at 10 µM, stronger effect = higher value
# [10] = S. cerevisiae growth inhibition in restrictive medium, OD615, pilot screen, restrictive growth control, yeast lifespan reduction project (AID 706;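 active = growth inhibition above a set limit, 3 SD over mean compound inhibition, in both replicates, cut at about 43% in these data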;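 also: modified DeaD lifespan yeast strain shifted to restrictive glucose medium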); conditions: OD615, 48 h, at 10 µM, stronger effect = higher value
# [11] = doxorubicin toxicity protection in MRP-1 cells – H69AR cells, CellTiter-Glo, duplicate, MRP-1 activator project, pilot screen (AID 807;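 active = viability increase at or above a cutoff of the median across tested compounds plus 3 SD, cut at about 8.5% in these data, passing the limit was not always enough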;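 also: compound pretreatment 18-22 h then 72 h combined with doxorubicin; 0% = doxorubicin alone and 100% = vehicle without doxorubicin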); conditions: H69AR viability with doxorubicin, CellTiter-Glo luminescence; at 10 µM; stronger effect = higher value
# [12] = viability of HCT116 without oncogenic beta-catenin – human colon tumor cells, pilot screen (AID 823;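 active = cell viability at or below a set limit in both duplicate runs, the limit being the all-compound median minus 4 SD, cut at about 23% in these data, passing the limit was not always enough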;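 also: 0% = wells killed by 20 µM Hyamine and 100% = untreated DMSO cell wells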); conditions: HCT116 beta-catenin knockout viability, CellTiter-Glo, 60 h; at 10 µM; stronger effect = lower value
# [13] = viability of PTEN-null HCT116 cells – cell-based, HCT116 clonal line, CellTiter-Glo, pilot screen (AID 824;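 active = viability at or below 27.92% in each of two runs, the all-compound median minus 4 SD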;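 also: 0% = 20 µM Hyamine control and 100% = vehicle cell control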); conditions: HCT116 PTEN-deleted viability, 60 h, at 10 µM, stronger effect = lower value
# [14] = RAM pathway blockade in budding yeast – dse1pr::URA3 reporter, 5-FOA selection, pilot screen (AID 869;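 active = inhibition over a set limit, the all-compound mean plus 3 SD, in both replicate runs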;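 also: 0% = DMSO wells with no growth and 100% = 10 µM 1-NA-PP1 with full growth; RAM network block rescues cells from 5-FOA so hits raise OD615 growth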); conditions: S. cerevisiae dse1pr::URA3 5-FOA growth, OD615, 2 d; at 10 µM; stronger effect = higher value; strain carries analog-sensitive mutant Cbk1 kinase
# [15] = RAM signaling pathway blockade in yeast – S. cerevisiae, Pdr1DBD-CYC8 efflux-inhibited sensitized strain, primary screen (AID 1298;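 active = RAM network inhibition above 8.4% in each of two replicates, 3 SD over the compound average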;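 also: 0% = DMSO untreated cells without growth and 100% = 10 µM 1-NA-PP1 full growth; higher means more yeast growth rescued from 5-FOA killing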); conditions: S. cerevisiae cbk1-as DSE1-URA3 strain, 5-FOA growth OD615, 2 d; at 50 µM; stronger effect = higher value
# [16] = H69AR cells + 2 uM doxorubicin, measured here: viability with 2 uM doxorubicin, stronger effect = lower value
# [17] = H69AR cells, compound alone cytotoxicity
# Receptor tyrosine-protein kinase erbB-2 (Homo sapiens), sequence (P04626 whole entry, looked up): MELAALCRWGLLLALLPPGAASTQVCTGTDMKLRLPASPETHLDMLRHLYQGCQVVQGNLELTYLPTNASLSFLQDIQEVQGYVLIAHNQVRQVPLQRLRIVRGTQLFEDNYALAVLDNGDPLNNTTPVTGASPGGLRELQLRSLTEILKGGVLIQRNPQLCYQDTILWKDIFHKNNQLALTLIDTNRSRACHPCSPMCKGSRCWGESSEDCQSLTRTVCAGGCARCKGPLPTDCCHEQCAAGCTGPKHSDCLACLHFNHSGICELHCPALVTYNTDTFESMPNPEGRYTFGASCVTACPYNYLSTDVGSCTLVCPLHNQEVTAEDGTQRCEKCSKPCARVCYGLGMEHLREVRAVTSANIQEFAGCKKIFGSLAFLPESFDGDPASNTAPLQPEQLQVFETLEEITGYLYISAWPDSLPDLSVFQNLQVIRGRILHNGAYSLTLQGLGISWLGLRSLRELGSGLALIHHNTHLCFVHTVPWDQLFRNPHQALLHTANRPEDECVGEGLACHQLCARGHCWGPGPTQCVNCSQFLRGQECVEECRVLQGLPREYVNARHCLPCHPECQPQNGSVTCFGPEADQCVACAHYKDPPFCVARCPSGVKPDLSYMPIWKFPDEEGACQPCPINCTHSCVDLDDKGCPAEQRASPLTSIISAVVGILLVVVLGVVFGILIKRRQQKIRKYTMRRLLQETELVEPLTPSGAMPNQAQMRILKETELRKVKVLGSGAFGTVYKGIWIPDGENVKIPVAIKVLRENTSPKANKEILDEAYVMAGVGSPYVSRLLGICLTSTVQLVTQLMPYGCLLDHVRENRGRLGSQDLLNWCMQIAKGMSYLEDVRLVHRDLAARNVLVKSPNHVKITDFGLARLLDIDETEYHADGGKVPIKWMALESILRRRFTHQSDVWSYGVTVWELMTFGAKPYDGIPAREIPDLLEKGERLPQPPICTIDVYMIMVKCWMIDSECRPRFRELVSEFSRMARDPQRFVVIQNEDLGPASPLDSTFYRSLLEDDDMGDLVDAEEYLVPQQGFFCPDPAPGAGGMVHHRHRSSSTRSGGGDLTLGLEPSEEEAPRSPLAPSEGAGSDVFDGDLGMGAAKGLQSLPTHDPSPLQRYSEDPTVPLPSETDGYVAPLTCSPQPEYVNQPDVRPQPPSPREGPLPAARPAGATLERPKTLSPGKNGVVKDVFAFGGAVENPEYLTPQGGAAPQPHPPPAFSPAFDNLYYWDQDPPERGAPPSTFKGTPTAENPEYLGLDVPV
Structure (SMILES),viability [1] [%],Her2 level [2],viability [3],viability [4],viability [5],differential viability (reversal) ([6]; H69AR cells + 2 uM doxorubicin),"viability [6, 16] [%]","viability [6, 17] [%]",inhibition [7],inhibition [8],growth inhibition [9],growth inhibition [10],viability increase [11],viability [12],viability [13],inhibition [14],RAM network inhibition [15]
COC(=O)c1ccc(-n2nnnc2SCc2nn[nH]n2)cc1,77,135% (inactive),77% (inactive),107% (inactive),114% (inactive),21.8% (inactive),91.7,114,3.21% (inactive),-5.5% (inactive),-0.675% (inactive),25.4% (inactive),0.27% (inactive),106% (inactive),100% (inactive),0.965% (inactive),-1.09% (inactive)
O=C(Nc1ccncc1)c1cccc(F)c1,103,130% (inactive),103% (inactive),91.5% (inactive),92% (inactive),-0.005% (inactive),92,92,-3.08% (inactive),-2.33% (inactive),-5.12% (inactive),3.45% (inactive),-1.19% (inactive),98.4% (inactive),91.4% (inactive),-0.02% (inactive),2.86% (inactive)
CCOCC(=O)Nc1nc2c(s1)C(=O)CC(C)(C)C2,80.5,108% (inactive),80.5% (inactive),97% (inactive),83.7% (inactive),-6.59% (inactive),90.3,83.7,-7.73% (inactive),1.5% (inactive),-16.7% (inactive),-21% (inactive),-2.68% (inactive),97.3% (inactive),93% (inactive),2.79% (inactive),0.05% (inactive)
COc1ccccc1NC(=O)C1(C)Cc2ccccc2C(=O)O1 (stereo not given),106,108% (inactive),106% (inactive),102% (inactive),91.7% (inactive),2.89% (inactive),88.8,91.7,-2.82% (inactive),0.67% (inactive),-6.73% (inactive),5.93% (inactive),-0.93% (inactive),107% (inactive),99.8% (inactive),1.77% (inactive),5.4% (inactive)
CC1=C(C(=O)OC2CCCC2)C(c2ccc(C)o2)C2=C(CC(c3cccs3)CC2=O)N1 (stereo not given),148,108% (inactive),148% (inactive),75.1% (inactive),74.8% (inactive),13.3% (inactive),61.5,74.8,-1.17% (inactive),-11% (inactive),-3.79% (inactive),-19.9% (inactive),-4.36% (inactive),46.3% (inactive),58.9% (inactive),1.68% (inactive),2.7% (inactive)
CCOC(=O)N1CCC(NC(=O)C2CCN(S(=O)(=O)c3cccc4cccnc34)CC2)CC1,90.5,97.5% (inactive),90.5% (inactive),97.6% (inactive),94.8% (inactive),-6.25% (inactive),101,94.8,-3.07% (inactive),-3.33% (inactive),-5.04% (inactive),3.31% (inactive),0.29% (inactive),91.4% (inactive),92.9% (inactive),1.02% (inactive),1.81% (inactive)
NC(=O)C1CCN(C(=O)c2cc3n(n2)C(C(F)(F)F)CC(c2ccco2)N3)CC1 (stereo not given),84,99.5% (inactive),84% (inactive),104% (inactive),85% (inactive),-0.83% (inactive),85.8,85,-0.93% (inactive),-4.67% (inactive),-7% (inactive),-1.27% (inactive),-1.57% (inactive),97% (inactive),97.4% (inactive),2.2% (inactive),0.98% (inactive)
Cc1ccc(-c2cc(C(F)(F)F)n3nc(C(=O)N4CCCC4)cc3n2)cc1,101,84.5% (inactive),101% (inactive),108% (inactive),111% (inactive),11.3% (inactive),100,111,-0.68% (inactive),3.65% (inactive),-13.3% (inactive),1.45% (inactive),-2.2% (inactive),96.9% (inactive),89% (inactive),1.95% (inactive),4.14% (inactive)
COc1ccc(OC)c(C2CC(=O)NC(SC)=C2C#N)c1 (stereo not given),102,94% (inactive),102% (inactive),83.1% (inactive),94.3% (inactive),11.6% (inactive),82.8,94.3,-5.33% (inactive),-9.02% (inactive),-11.4% (inactive),-5.61% (inactive),0.31% (inactive),104% (inactive),92.6% (inactive),-0.015% (inactive),2.19% (inactive)
COC(=O)C1=C(C)Nc2ncnn2C1c1ccc(C)o1 (stereo not given),103,119% (inactive),103% (inactive),94.5% (inactive),91.7% (inactive),7.49% (inactive),84.2,91.7,0.27% (inactive),4.67% (inactive),-16.6% (inactive),-18.4% (inactive),-1.12% (inactive),107% (inactive),101% (inactive),2.39% (inactive),-1% (inactive)
